# Source: ChEMBL document CHEMBL3433997, “St. Jude Leishmania screening dataset” (2016)
# How the values were obtained:
# Type in all cases: functional
# [1] = biological target: Solute carrier family 2, facilitated glucose transporter member 1 (Homo sapiens) (UniProt P11166); experiment: ST_JUDE_LEISH: Cytotoxicity at 2uM final concentration against transgenic Leishmania Mexicana promastigotes LmGLUT1 that are glucose transport deficient and complemented with the human glucose transporter GLUT1. Activity is measured by DNA content using SYBR green in vitro
# [2] = biological target: Hexose transporter 1 (Plasmodium falciparum) (UniProt O97467); experiment: ST_JUDE_LEISH: Cytotoxicity at 2uM final concentration against transgenic Leishmania Mexicana promastigotes LmPfHT that are glucose transport deficient and complemented with the Plasmodium falciparum hexose transporter. Activity is measured by DNA content using SYBR green in vitro
# [3] = biological target: Glucose transporter (Leishmania mexicana) (UniProt O61059); experiment: ST_JUDE_LEISH: Cytotoxicity at 2uM final concentration against transgenic Leishmania Mexicana promastigotes LmGT2 that are glucose transport deficient and complemented with the L. Mexicana glucose transporter 2. Activity is measured by DNA content using SYBR green in vitro
# Solute carrier family 2, facilitated glucose transporter member 1 (Homo sapiens), sequence (P11166 whole entry): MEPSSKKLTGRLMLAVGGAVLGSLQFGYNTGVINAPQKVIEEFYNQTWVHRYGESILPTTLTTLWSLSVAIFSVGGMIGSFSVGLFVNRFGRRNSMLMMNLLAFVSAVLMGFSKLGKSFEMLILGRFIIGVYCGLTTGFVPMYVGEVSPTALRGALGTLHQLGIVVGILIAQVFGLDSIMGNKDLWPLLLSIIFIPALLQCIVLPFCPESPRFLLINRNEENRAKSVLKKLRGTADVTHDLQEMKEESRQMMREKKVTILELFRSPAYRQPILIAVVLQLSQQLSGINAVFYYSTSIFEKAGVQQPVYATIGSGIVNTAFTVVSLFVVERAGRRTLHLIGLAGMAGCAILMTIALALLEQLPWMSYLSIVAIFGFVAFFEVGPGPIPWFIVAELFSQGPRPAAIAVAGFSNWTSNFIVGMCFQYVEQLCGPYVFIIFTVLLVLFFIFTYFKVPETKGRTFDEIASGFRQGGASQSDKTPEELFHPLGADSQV
SMILES,inhibition [1],inhibition [2],inhibition [3]
Fc1ccc2[nH]c(-c3ccc(-c4ccc(CNCc5ccccc5)cc4)cc3)nc2c1,12.6%,8.67%,6.7%
Nc1nc(N)c2c(ccc3c2ccn3C2CCCCC2)n1,24.3%,36.6%,25.7%
CCc1nc(N)nc(N)c1-c1ccc(C(C)(C)C)cc1,13%,3.45%,0.88%
CC(=O)Nc1ccc(C2NC(=O)NC(c3ccccc3)=C2c2nc3ccccc3s2)cc1 (configuration not stated),3.15%,0.83%,2.69%
O=C(Nc1cccnc1)c1cc(C(=O)Nc2cccnc2)cc([N+](=O)[O-])c1,0.86%,3.44%,0.83%
COc1ccc(-c2cnc(N)nc2N)cc1Cl,1.93%,1.5%,2.06%
CN1CCN(CCCCCCNc2c3ccccc3nc3ccccc23)CC1,27.1%,19.4%,10.9%
Fc1ccccc1C=NNc1ccnc2cc(Cl)ccc12,5.84%,7.17%,6.07%
COC(=O)C(NC(=O)NC1CCN(c2ccnc(Nc3ccc(F)cc3)n2)C1)c1ccccc1 (configuration not stated),-3.11%,-1.97%,-2.66%
CN1CCN(c2cccc(Nc3nccc(NCC(O)c4ccccc4)n3)c2)CC1 (configuration not stated),1.83%,1.6%,0.06%
C=C[C@H]1CN(CCCCCCC)CC[C@H]1CCN(C)c1ccnc2ccc(OC)cc12,1.17%,2.44%,2.13%
CC(Cc1ccc(C(=O)N2CCN(C(=O)c3ccc(CC(C)NCCc4cccc(Cl)c4)cc3)CC2)cc1)NCCc1cccc(Cl)c1 (configuration not stated),6.51%,3.6%,5.54%
NCc1ccc(-c2ccc3c(N)nccc3c2)cc1,-3.43%,0.57%,0.41%
O=C(NCc1ccc(C(=O)NCc2cccc3ccccc23)cc1)c1ccc(O)c(-c2ccc(Cl)c(Cl)c2)c1,0.64%,2.17%,0.96%
